The target of assay [1] is Lysosomal acid glucosylceramidase (Homo sapiens) (UniProt P04062). Nature of the assay: Glucocerebrosidase-p2 (AID 348; in the data active = potency below about 10 µM; note: potency is the fitted concentration of half-maximal effect). The settings on record: purified GBA, blue fluorogenic substrate, 40 min. Put shortly: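 Normal human glucocerebrosidase (0.2 nM) with blue fluorogenic substrate (80 uM final) in citrate/phosphate pH 5.9 with 10mM sodium taurocholate, 0.01% tween-20; 40 min RT, NaOH/glycine stop; fluorescence Ex 365/Em 440; AC50 from a titration from 0.6 nM upwards.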

Assay [2] in a line: AP1 Signaling Pathway (AID 357; active = well fitted curve in either direction with a large enough effect, not every such curve was filed as active;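 note: ME-180 reporter cells stimulated with EGF at its EC50 level; % is set by controls: 0 for no effect and ±100 for the full control effect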). The following applies: ME-180 AP-1-bla reporter, EGF-induced, beta-lactamase ratio, 5 h; at 7.69 µM (top of the series) unless noted. Put shortly: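 AP-1-bla ME-180 cells, Opti-MEM + 0.5% dialyzed FBS, plated overnight 37 °C. Cpd titration + EC50 EGF, 5 h 37 °C. CCF4 2.5 h RT; ex 405, em 460/530 ratio → %activity, AC50.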
In assay [3] the target is Cytochrome P450 1A2 (Homo sapiens) (UniProt P05177). Nature of the assay: p450-cyp1a2 (AID 410; calls by dose curve; note: potency is the fitted concentration of half-maximal effect;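 for activity change, negative = inhibition: -100% = full effect of reference inhibitor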). The settings on record: recombinant CYP1A2, luciferin-ME demethylation, luminescence; series mostly up to 57 µM. The gist of the method: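 20nM CYP1A2, 100uM Luciferin-ME (=Km), 100mM KPO4; cpd 10 min RT; +NADPH regen, 60 min RT; stop/detect 20 min; luminescence. Normalized to furafylline 57 uM = full inhibition.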

The nature of assay [4]: Stat Signaling Pathway (AID 446; active = well fitted curve in either direction with a large enough effect, not every such curve was filed as active;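 note: ME-180 cervical cancer cells given 40 pM IL-6 alongside compound; SIE-controlled beta-lactamase reporter measured as 460/530 nm FRET emission ratio; % is set by controls: 0 for no effect and ±100 for the full control effect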). The settings on record: ME-180 SIE beta-lactamase reporter, IL-6 stimulated, 5 h; at 7.69 µM (top of the series) unless noted. Put shortly:
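Emission at 460 and 530 nm (excitation 405 nm) reports SIE-controlled beta-lactamase in ME-180 cells. Cells received compound with 40 pM IL-6 for 5 hrs at 37 C; data scaled between 300 pM IL-6 and 125 nM JAK-inhibitor controls.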

In assay [5] the target is Glucocorticoid receptor (Homo sapiens) (UniProt P04150). As to the kind of experiment: GR-GFP Redistribution (AID 450;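 active = compounds whose dose series gives a full or clear partial fitted curve of increased nuclear translocation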; note: potency is the fitted concentration of half-maximal effect). The settings on record: U2OS GR-GFP nuclear translocation, laser cytometry, 2 h.
For assay [6] the target is unchanged. Nature of the assay: GR-EFC Redistribution (AID 451; calls by dose curve; note: potency is the fitted concentration of half-maximal effect). The following applies: CHO-K1 GR-EFC translocation, beta-gal luminescence, 2 h. Put shortly: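 CHO-K1 cells expressing nuclear EA and GR-ED fragments of b-gal; compounds titrated up to 46 uM final, 2 h at 37 C. GR nuclear translocation read as complemented b-gal luminescence after 1 h RT detection.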
Assay [7] deals with Mitogen-activated protein kinase 10 (Mus musculus) (UniProt Q61831). Nature of the assay: JNK3 AlphaScreen Assay (AID 530; active = well fitted curve in either direction with a large enough effect, not every such curve was filed as active;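 note: kinase came from lysate of stimulated human HepG2 cells; signal reports phosphorylation of biotinylated GST-cJun 1-79 at Ser73 with 10 µM ATP; % is set by controls: 0 for no effect and ±100 for the full control effect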). The settings on record: JNK3 lysate, c-Jun phosphorylation; series mostly up to 57.1 µM. Put shortly: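 HepG2 lysate (IL-1b/TNFa pre-activated) + biotin-GST-cJun 1-79 + anti-pSer73 cJun; cpd titration, 15 min RT; ATP 10 uM start; Tris pH 7.6, MgCl2, DTT, vanadate; beads in EDTA buffer; AlphaScreen.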
For orientation: Bead proximity is the source of the signal in Alpha formats.

Assay [8] is described as follows: qHTS Assay for Lipid Storage Modulators (AID 1519; calls by dose curve). The settings on record: Drosophila S3 cells, BODIPY lipid droplet/cell ratio, laser cytometry, cells loaded with oleic acid; for activity change, negative = inhibition: at 57.5 µM (top of the series). Put shortly:
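Cells seeded at 5,000 per well were treated with compounds over a concentration series and loaded with oleic acid (400 uM, as added). Lipid droplet fluorescence (488 nm excitation, 500-530 nm channel) was read by laser-scanning cytometry and normalized to 20 uM Triacsin C.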
On the technique in general: qHTS replaces the single test concentration by a dilution series.

The target in assay [9] is Dual specificity protein kinase CLK4 (Homo sapiens) (UniProt Q9HAZ1). Nature of the assay: qHTS Assay for Inhibitors of CDC-like Kinase 4 (Kinase-Glo Assay) (AID 1770). Note: nearly all actives have a fitted effect of over 65% in size. Note: potency is the fitted concentration of half-maximal effect. The settings on record: recombinant Clk4, Kinase-Glo ATP depletion luminescence; series mostly up to 66.7 µM. Put shortly: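 Inhibition was judged from remaining ATP, measured by Ultra-Glo luciferase bioluminescence after Clk4 (25 nM) had acted on RS peptide at 1 uM ATP for 4.5 hours, room temperature.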

Assay [10] has the same target. Nature of the assay: qHTS Assay for Inhibitors of CDC-like Kinase 4 (ADP-Glo Assay) (AID 1771). Note: nearly all actives have a fitted effect of over 70% in size. Note: potency is the fitted concentration of half-maximal effect. The settings on record: recombinant CLK4, ADP-Glo luminescence; series mostly up to 80 µM. The gist of the method: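 25 nM Clk4, 100 uM RS peptide, 1 uM ATP (final); 2 mM MgCl2, 0.5 mM EGTA, 2.5 mM DTT, 0.01% Triton X-100; 1 hr RT. ADP-Glo readout: ATP depletion 45 min, conversion/luciferase 30 min, luminescence.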

The target is the same in assay [11]. Nature of the assay: qHTS Assay for Inhibitors of CDC-like Kinase 4 (ADP-FP Assay) (AID 1795). Note: nearly all actives have a fitted effect of over 60% in size. Note: potency is the fitted concentration of half-maximal effect. The following applies: Transcreener ADP fluorescence polarization; series mostly up to 50 µM. The gist of the method: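 Inhibition of ADP formation by 6.25 nM Clk4 is measured using 1 uM ATP and 100 uM RS repeat peptide over one hour. Produced ADP displaces a fluorescent tracer from antibody, lowering polarization.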

The target of assay [12] is Ubiquitin carboxyl-terminal hydrolase 1 (Homo sapiens) (UniProt O94782). As to the kind of experiment: Inhibitors of USP1/UAF1: Pilot qHTS (AID 504865).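 Note: rhodamine fluorescence freed from ubiquitin-rhodamine substrate followed over time; top concentration of the series differs between compounds; % is set by controls: 0 for no effect and ±100 for the full control effect; nearly all actives have a fitted effect of over 35% in size.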 The following applies: purified USP1/UAF1, Ub-rhodamine cleavage fluorescence; series mostly up to 54.9 µM. The gist of the method: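 Kinetic fluorescence assay: 1nM USP1/UAF1, 15 min compound preincubation, then 150nM Ub-Rho; 480/540 nm.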

Assay [13] has as its target 3',5'-cyclic-AMP phosphodiesterase 4B (Homo sapiens) (UniProt Q07343). As to the kind of experiment: qHTS Assay for Inhibitors of PDE-IV (AID 607; active = well fitted activation curve with a large enough effect in the main read-out, with a control signal flat, not every such curve was filed as active; note: % of control where 0% means no effect). The settings on record: HEK293 ACTOne CNG channel cells, membrane potential fluorescence; series mostly up to 22.9 µM. Put shortly: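 The readout is membrane depolarisation from a cAMP-sensing CNG channel, detected with a potential dye at ex 535/em 590. Cells were HEK293-derived (endogenous PDE-IV) at 1000 cells/well, titrated up to 22.9 uM final.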

The target in assay [14] is Cytochrome P450 3A4 (Homo sapiens) (UniProt P08684). As to the kind of experiment: qHTS Assay for Inhibitors and Substrates of Cytochrome P450 3A4 (AID 884). Note: nearly all actives have a fitted effect of over 50% in size. Note: potency is the fitted concentration of half-maximal effect. The following applies: recombinant CYP3A4, Luciferin-PPXE luminescence; series mostly up to 57.1 µM. Put shortly:
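Luminescent readout of luciferin produced by CYP3A4 (20 nM) dealkylation of Luciferin-PPXE, 25 uM (its KM). NADPH-driven reaction ran 60 min at RT after 10 min compound preincubation; data scaled to 57 uM ketoconazole as 100% inhibition.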

For assay [15] the target is unchanged. As to the kind of experiment: qHTS Assay for Activators of Cytochrome P450 3A4 (AID 885). Note: nearly all actives have a fitted effect of over 65% in size. Note: potency is the fitted concentration of half-maximal effect. The settings on record: recombinant CYP3A4, Luciferin-PPXE luminescence, 60 min; series mostly up to 57.1 µM. Put shortly: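 Activators are scored by enhanced luminescence from CYP3A4 conversion of luciferin-PPXE (25uM, equal to KM) to luciferin, after 60 min at RT with an NADPH-regenerating system.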

The nature of assay [16]: NFAT Signaling Pathway (AID 444; active = well fitted curve in either direction with a large enough effect, not every such curve was filed as active;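 note: carbachol stimulus at about its EC50 of 1 µM final; % is set by controls: 0 for no effect and ±100 for the full control effect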). The settings on record: Jurkat NFAT-bla M1, carbachol, beta-lactamase ratio, 5 h; at 7.69 µM (top of the series) unless noted. The gist of the method: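 Jurkat cells with NFAT-driven β-lactamase reporter and co-expressed M1 receptor, stimulated with carbachol (final 1 uM, ~EC50), compound titration, 5 h at 37 °C. CCF4 loaded 1 h at RT; 460/530 nm ratio gave %activity and AC50.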

The target in assay [17] is Cytochrome P450 2C19 (Homo sapiens) (UniProt P33261). Nature of the assay: qHTS Assay for Inhibitors and Substrates of Cytochrome P450 2C19 (AID 899). Note: potency is the fitted concentration of half-maximal effect; nearly all actives have a fitted effect of over 60% in size. The following applies: recombinant CYP2C19, luciferin-H EGE luminescence; series mostly up to 57.1 µM. The gist of the method:
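Luminescent read-out of luciferin formed from Luciferin-H EGE (10uM, equal to KM). Enzyme 5nM in 50mM KPO4; compound added, 10 min at 37C, then NADPH regenerating system for 60 min at 37C. Full inhibition defined by 57uM ketoconazole.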

Assay [18] can be described thus: qHTS Assay for Identification of Small Molecule Agonists for Hypoxia Response Element Signaling Pathway (AID 914; active = well fitted activation curve with a large enough effect in the signal ratio, with a control signal flat, not every such curve was filed as active; the % refers to the signal ratio; note: potency is the fitted concentration of half-maximal effect). The following applies: ME-180 (cervical carcinoma) HRE-bla reporter, beta-lactamase ratio, CoCl2, 17 h; activation: stronger effect = higher value. Put shortly:
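Read-out: CCF4 FRET ratio of 460nm to 530nm emission (excitation 405nm) after 2.5 hours at room temperature, taken from HRE-bla ME-180 cells that had been exposed to compound and EC50 CoCl2 for 17 hours.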

[19] abbreviates: measured here: cell count channel max response.
The mark [20] stands for this setting: measured here: lipid channel max response.

Records with an inconclusive call do not appear. Active and inactive are the calls of the source. Unless noted, calls come from the whole dose curve; as a rule, active = well fitted curve in the direction sought with a large enough effect; inconclusive = small, poorly fitted or top-dose-only effect, or another doubt; inactive = no such curve, though single readings can be large; an effect the other way counts as inactive or inconclusive. Some results are limits rather than exact numbers.

Chain of 3',5'-cyclic-AMP phosphodiesterase 4B (Homo sapiens) (Q07343 whole entry, looked up): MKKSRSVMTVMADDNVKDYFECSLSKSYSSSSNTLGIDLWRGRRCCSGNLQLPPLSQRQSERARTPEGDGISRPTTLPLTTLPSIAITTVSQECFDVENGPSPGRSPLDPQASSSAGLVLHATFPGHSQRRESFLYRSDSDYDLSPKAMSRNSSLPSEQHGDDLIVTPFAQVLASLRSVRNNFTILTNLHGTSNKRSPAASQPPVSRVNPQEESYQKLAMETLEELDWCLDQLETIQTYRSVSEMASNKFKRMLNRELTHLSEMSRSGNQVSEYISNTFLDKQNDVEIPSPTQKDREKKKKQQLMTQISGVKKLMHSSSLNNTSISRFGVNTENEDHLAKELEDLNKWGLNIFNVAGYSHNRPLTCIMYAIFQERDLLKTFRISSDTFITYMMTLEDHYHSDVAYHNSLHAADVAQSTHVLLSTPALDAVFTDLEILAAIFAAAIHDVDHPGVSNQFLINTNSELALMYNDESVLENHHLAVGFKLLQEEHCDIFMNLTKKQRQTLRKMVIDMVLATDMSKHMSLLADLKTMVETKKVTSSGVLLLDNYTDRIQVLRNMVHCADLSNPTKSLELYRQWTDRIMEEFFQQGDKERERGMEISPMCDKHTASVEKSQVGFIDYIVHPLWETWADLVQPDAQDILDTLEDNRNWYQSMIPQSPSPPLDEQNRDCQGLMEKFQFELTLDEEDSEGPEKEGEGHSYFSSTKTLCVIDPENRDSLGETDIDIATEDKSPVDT
Chain of Lysosomal acid glucosylceramidase (Homo sapiens) (P04062 whole entry, looked up): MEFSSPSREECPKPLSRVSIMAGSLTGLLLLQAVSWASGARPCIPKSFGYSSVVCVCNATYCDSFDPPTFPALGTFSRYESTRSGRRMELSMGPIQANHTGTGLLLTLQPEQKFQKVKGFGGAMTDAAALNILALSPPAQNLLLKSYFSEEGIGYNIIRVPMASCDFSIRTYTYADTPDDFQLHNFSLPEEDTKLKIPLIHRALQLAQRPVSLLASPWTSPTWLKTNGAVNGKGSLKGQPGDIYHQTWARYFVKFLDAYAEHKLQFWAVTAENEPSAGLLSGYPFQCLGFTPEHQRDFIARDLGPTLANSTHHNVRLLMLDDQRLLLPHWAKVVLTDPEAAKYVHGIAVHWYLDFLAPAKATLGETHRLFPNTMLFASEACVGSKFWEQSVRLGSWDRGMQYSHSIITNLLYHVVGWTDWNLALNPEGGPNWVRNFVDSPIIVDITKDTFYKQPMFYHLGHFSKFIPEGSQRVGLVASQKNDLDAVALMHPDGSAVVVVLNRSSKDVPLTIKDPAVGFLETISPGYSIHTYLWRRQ
Chain of Ubiquitin carboxyl-terminal hydrolase 1 (Homo sapiens) (O94782 whole entry, looked up): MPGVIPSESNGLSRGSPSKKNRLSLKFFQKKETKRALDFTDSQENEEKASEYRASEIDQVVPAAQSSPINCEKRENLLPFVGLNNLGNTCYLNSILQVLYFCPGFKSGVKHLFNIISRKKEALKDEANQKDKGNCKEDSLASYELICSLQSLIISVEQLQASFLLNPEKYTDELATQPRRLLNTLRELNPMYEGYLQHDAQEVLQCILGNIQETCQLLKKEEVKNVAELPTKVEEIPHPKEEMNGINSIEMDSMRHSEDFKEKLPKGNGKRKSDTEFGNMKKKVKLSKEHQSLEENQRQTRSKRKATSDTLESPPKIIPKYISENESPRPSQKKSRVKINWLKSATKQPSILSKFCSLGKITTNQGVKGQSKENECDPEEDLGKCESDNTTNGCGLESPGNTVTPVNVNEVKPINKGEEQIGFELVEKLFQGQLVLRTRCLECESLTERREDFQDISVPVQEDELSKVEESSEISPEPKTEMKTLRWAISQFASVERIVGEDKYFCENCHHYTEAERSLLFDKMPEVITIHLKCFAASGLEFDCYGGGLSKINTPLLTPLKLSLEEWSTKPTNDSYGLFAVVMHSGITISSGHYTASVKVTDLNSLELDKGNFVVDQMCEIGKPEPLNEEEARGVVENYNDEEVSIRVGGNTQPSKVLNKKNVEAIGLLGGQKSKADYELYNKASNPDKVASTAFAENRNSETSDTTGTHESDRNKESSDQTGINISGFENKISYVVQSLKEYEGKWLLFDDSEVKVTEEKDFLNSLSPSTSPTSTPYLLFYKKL
Chain of Cytochrome P450 1A2 (Homo sapiens) (P05177 whole entry, looked up): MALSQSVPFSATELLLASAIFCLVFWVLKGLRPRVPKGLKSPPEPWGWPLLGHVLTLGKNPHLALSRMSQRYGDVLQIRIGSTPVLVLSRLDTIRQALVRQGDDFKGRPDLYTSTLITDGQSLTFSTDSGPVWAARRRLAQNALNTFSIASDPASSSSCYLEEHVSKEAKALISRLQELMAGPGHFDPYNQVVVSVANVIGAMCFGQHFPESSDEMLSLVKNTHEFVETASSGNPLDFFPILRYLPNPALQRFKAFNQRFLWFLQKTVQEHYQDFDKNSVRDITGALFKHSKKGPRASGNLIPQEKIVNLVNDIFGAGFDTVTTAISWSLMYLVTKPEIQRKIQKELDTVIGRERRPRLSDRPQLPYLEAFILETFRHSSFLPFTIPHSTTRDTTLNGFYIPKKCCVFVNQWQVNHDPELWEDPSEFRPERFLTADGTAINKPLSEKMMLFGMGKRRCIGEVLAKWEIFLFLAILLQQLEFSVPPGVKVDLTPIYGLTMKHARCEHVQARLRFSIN
Chain of Glucocorticoid receptor (Homo sapiens) (P04150 whole entry, looked up, the tested form may be a part): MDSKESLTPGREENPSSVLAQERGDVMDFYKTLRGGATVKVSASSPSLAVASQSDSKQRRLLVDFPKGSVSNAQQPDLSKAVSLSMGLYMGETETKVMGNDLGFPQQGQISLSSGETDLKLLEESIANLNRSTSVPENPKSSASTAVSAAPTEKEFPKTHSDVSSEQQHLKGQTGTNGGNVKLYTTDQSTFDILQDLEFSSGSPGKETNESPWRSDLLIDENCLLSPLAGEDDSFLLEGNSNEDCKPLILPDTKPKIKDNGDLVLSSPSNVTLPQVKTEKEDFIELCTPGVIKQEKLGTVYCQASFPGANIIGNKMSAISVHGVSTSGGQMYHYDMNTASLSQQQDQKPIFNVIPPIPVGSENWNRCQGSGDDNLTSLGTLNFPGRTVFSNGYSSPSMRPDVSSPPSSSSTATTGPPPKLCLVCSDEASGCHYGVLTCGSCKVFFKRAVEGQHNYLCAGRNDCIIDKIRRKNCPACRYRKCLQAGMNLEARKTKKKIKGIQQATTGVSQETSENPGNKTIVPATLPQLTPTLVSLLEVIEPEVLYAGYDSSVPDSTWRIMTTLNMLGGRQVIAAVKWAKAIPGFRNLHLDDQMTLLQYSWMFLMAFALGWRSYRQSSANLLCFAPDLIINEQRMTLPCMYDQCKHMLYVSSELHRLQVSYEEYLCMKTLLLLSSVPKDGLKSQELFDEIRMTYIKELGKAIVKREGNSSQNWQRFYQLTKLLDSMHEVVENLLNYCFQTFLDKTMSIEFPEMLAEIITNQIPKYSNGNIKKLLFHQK
Chain of Dual specificity protein kinase CLK4 (Homo sapiens) (Q9HAZ1 whole entry, looked up): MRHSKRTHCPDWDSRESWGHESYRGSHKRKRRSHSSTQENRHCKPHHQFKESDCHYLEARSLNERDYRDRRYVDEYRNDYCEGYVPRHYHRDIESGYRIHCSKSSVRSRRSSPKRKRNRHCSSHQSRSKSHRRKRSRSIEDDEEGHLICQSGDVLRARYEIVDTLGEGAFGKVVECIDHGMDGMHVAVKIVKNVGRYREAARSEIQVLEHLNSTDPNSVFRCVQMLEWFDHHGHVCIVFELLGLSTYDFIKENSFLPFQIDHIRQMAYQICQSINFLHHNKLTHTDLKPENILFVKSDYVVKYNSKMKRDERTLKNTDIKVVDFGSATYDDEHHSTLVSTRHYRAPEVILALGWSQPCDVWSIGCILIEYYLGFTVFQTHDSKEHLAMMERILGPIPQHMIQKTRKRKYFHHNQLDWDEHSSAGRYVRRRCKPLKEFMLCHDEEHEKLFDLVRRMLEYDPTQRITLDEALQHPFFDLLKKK
Chain of Cytochrome P450 3A4 (Homo sapiens) (P08684 whole entry, looked up): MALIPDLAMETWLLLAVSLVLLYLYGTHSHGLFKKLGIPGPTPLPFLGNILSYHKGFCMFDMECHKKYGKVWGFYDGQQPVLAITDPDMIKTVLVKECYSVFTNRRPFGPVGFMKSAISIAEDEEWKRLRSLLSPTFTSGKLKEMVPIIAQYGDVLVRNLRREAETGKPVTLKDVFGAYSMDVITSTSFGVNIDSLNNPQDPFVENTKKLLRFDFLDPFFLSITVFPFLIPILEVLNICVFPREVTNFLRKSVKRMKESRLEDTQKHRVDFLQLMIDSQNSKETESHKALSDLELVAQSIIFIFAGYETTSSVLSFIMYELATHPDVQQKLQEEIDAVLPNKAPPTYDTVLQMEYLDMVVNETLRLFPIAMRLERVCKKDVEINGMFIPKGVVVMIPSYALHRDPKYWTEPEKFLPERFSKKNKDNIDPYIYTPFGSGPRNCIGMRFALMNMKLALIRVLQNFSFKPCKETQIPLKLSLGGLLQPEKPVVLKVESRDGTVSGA
Chain of Cytochrome P450 2C19 (Homo sapiens) (P33261 whole entry, looked up): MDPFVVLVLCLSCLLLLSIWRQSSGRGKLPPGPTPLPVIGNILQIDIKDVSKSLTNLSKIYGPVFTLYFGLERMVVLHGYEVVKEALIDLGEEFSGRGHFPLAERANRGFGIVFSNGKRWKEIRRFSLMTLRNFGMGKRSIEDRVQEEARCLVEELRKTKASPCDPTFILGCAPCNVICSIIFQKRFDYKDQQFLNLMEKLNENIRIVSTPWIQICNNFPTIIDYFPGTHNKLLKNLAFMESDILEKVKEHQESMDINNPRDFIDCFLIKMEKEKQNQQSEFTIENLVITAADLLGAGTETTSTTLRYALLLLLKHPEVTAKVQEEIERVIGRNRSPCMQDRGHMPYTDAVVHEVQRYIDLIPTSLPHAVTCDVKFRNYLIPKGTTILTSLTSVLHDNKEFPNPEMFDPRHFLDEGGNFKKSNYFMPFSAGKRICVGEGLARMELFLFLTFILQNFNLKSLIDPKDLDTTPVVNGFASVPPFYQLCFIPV

As to `CN(C)Cc1ccccc1-c1cc(NCc2ccccc2)ncn1`, the values for the Potency in assay [1], in assay [5] and in [6] were > 11.4 µM (inactive), > 46 µM (inactive) and > 46 µM (inactive), respectively. The activity change, negative = inhibition in [2] is -0.0154% (inactive); in [8], 4.72% (inactive). For the same compound, the Potency entry in [3], in assay [7], in assay [9], in assay [10], in assay [11] and in assay [12] was “inactive” throughout. Besides, the activity, negative = inhibition in assay [4] was 12.3% (inactive). Also, the values for the max response in assay [8] (setting [19]) and in assay [8] (setting [20]) were 6.7% and 9.63%, respectively.
As for `CN1CCN(c2ncc3nc(-c4ccc(Cl)cc4)c(=O)n(Cc4ccc(F)cc4)c3n2)CC1`, the Potency in assay [1] was > 11.4 µM (inactive); in assay [5] it was > 9.22 µM (inactive); in [6], > 46 µM (inactive); in [15] it was 15.8 µM (active). In addition, the Potency result in [13], in [14], in assay [9], in assay [10], in assay [11] and in assay [12] was “inactive” each time. For the same compound, the activity change, negative = inhibition in [8] is -1.37% (inactive). Moreover, the max response amounted to 15.9% in assay [8] (setting [19]) and 10.5% in [8] (setting [20]).
In the case of `COc1cccc(-c2ccc3ncnc(NCCc4c[nH]c5ccc(OC)cc45)c3c2)c1`, the Potency in assay [1] was > 11.4 µM (inactive); in assay [3] it was 3.98 µM (active); in assay [5] it was > 46 µM (inactive); in assay [6], > 46 µM (inactive); in assay [14], 1.26 µM (active); in assay [17], 3.16 µM (active). The Potency in [9] is 5.01 µM (active); in assay [10] it was 3.98 µM (active); in assay [11] it was 0.631 µM (active). The activity change, negative = inhibition is -6.66% (inactive) in assay [16] and -3.93% (inactive) in assay [8]. The Potency result in assay [13], in assay [15] and in assay [12] was “inactive” in each case. Further, the max response in assay [8] (setting [19]) is -24.6%; in assay [8] (setting [20]), -27.9%.
Turning to `COc1cccc(Cn2c(=O)c(-c3ccccc3)nc3cnc(N4CCN(C)CC4)nc32)c1`, the Potency was > 11.4 µM (inactive) in assay [1], > 9.22 µM (inactive) in [5], > 46 µM (inactive) in assay [6] and 3.16 µM (active) in assay [18]. For the same compound, the Potency result in assay [3], in [13], in assay [15], in assay [9], in assay [10] and in assay [11] was “inactive” each time. In addition, the Potency entry in [12] is “inactive”. Moreover, in assay [8], the activity change, negative = inhibition is -6.14% (inactive). The max response in assay [8] (setting [19]) was 6.94%; in assay [8] (setting [20]), -0.577%.
For `COc1cccc(Cn2c(=O)c(-c3ccc(F)cc3)nc3cnc(N4CCNCC4)nc32)c1`, the Potency was > 11.4 µM (inactive) in assay [1], 25.1 µM (active) in [3], > 9.22 µM (inactive) in [5] and > 46 µM (inactive) in [6]. Moreover, the Potency result in [13], in assay [15], in [9], in [10] and in [11] was “inactive” in each case. Further, the activity change, negative = inhibition in assay [8] is -5.11% (inactive). Also, the results for the max response in [8] (setting [19]) and in assay [8] (setting [20]) were 2.95% and 0.893%, respectively.
In the case of `COc1ccccc1-c1nccc(Nc2ccc(F)cc2)n1`, the Potency was > 11.4 µM (inactive) in assay [1], > 46 µM (inactive) in assay [5] and > 46 µM (inactive) in [6]. Besides, the activity change, negative = inhibition in assay [2] was 6.43% (inactive); in [16], 10.2% (inactive); in assay [8], 4.58% (inactive). Also, the activity, negative = inhibition in [4] was -4% (inactive). Besides, the Potency entry in assay [7], in assay [9], in assay [10] and in [11] was “inactive” throughout. In addition, the max response came to 9.46% in [8] (setting [19]) and 12.9% in assay [8] (setting [20]).
